Experimental findings from PubChem BioAssay (NCATS) are described below.

Records with an inconclusive call do not appear. Entries that show only a call come without a potency. Activity calls are given as the source filed them. Calls come from the whole dose curve; as a rule, active = well fitted inhibition curve with a large enough effect; inconclusive = small, poorly fitted or top-dose-only effect; inactive = flat fitted curve, though single readings scatter.
Potency is the fitted concentration of half-maximal effect.

Sequence of Calcium and integrin-binding protein 1 (Homo sapiens) (Q99828 whole entry, looked up): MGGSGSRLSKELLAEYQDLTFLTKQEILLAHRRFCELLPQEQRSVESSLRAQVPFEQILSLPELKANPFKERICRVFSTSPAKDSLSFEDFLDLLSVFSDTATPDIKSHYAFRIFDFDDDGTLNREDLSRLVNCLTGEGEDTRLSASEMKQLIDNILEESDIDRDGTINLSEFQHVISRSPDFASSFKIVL

This assay has as its target Calcium and integrin-binding protein 1 (Homo sapiens) (UniProt Q99828). Kind of assay: Primary qHTS for Identification of Calcium Integrin Binding Protein 1 (CIB1) Competitor (AID 1508620).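 For activity change, negative = inhibition: GST tagged CIB1 binding a fluorescein labelled alphaIIb integrin peptide tracer; top concentration of the series differs between compounds.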 Particulars: CIB1-GST / FITC-alphaIIb peptide fluorescence polarization; series mostly up to 57.7 µM. In short, it runs like this: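 Fluorescence polarization competition: CIB1-GST (1 uM final) preincubated with compound 15 min at room temperature, then FITC-labeled alphaIIb peptide (100 nM final) added for another 15 min. Polarization read at Ex 480/Em 540.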
In general terms: qHTS replaces the single test concentration by a dilution series.
In the case of `CC(C)(O)c1ccc2c(c1)C(O)CC1C(C)(C(=O)O)CCCC21C` (stereo unspecified), the Potency entry is “inactive”.

Take `O=S(=O)(Nc1ccc(C(O)(C(F)(F)F)C(F)(F)F)cc1)c1cccs1`: the Potency entry is “inactive”.

As for `C[C@@H]1CC[C@H]2C(C)(C)[C@H](O)[C@H](O)C[C@]2(C)[C@@]12Cc1c(O)cc3c(c1O2)CNC3=O`, the Potency entry was “inactive”.

With `C=C1C2=CC(O)C(C)C1(C)CC/C(C)=C/CCC1(C)OC1C2=O` (stereo unspecified), the Potency result was “inactive”.

For `COc1ccc(/C=C/C(=O)O[C@@H]2[C@@H](OC(C)=O)[C@@H](OC(C)=O)[C@H](O[C@H]3[C@@H]4C=CO[C@@H](O[C@@H]5O[C@H](CO)[C@@H](O)[C@H](O)[C@H]5O)[C@@H]4[C@@]4(CO)O[C@@H]34)O[C@H]2C)cc1O`, the Potency entry is “inactive”.

In the case of `N[C@@H](CC(=O)N1CCn2c(nnc2C(F)(F)F)C1)Cc1[nH]nc2c(F)c(F)ccc12`, the Potency entry was “inactive”.

Take `CC1(C)CC(=O)N(CCCCN2CCN(c3ncccn3)CC2)C(=O)C1`: the Potency entry is “inactive”.

In the case of `N#Cc1ccc2[nH]c(O)c(-c3ccc(CN4CCOCC4)cn3)c2c1`, the Potency result was “inactive”.

As for `COC(=O)[C@@]1(O)C=CC[C@@H]2[C@@]3(C)C[C@@H](c4ccoc4)OC(=O)[C@H]3CC[C@]21C`, the Potency entry was “inactive”.

Regarding `CCn1c2ccccc2c2cc(CNC)ccc21`, the Potency entry was “inactive”.

For the compound `CC[C@H]1OC(=O)[C@H](C)[C@@H](OC2C[C@@](C)(OC)[C@@H](O)[C@H](C)O2)[C@H](C)[C@@H](OC2O[C@H](C)C[C@H](NC)[C@H]2O)[C@](C)(O)C[C@@H](C)CN(C)[C@H](C)[C@@H](O)[C@]1(C)O` (stereo partly specified), the Potency result is “inactive”.

Take `C=C1C2(CCC(=O)OC2(C)C)CC(OC(=O)/C(C)=C/C)C2(C)C13OC14C(=O)OC(C)(C(=O)C12C(=O)OC4C)C3OC(C)=O` (stereo unspecified): the Potency entry was “inactive”.

Take `FC(F)(F)c1cc(C(F)(F)F)c2ccc3nc(-c4nnco4)cn3c2n1`: the Potency result is “inactive”.

For `CC1(C)CCC2(C(=O)OC3OC(COC4OC(CO)C(O)C(O)C4O)C(O)C(O)C3O)CCC3(C)C(=CCC4C5(C)CCC(O)C(C)(C(=O)O)C5CCC43C)C2C1O` (stereo unspecified), the Potency result is “inactive”.

Turning to `O=C(/C=C/c1ccc(O)cc1)O[C@H]1[C@@H]2C=CO[C@@H](O[C@@H]3O[C@H](CO)[C@@H](O)[C@H](O)[C@H]3O)[C@@H]2[C@@]2(CO)O[C@@H]12`, the Potency entry was “inactive”.

As to `C[C@]1(O)CC[C@@H]2C(C(=O)O)=CO[C@@H](O[C@@H]3O[C@H](COC(=O)c4ccc(O)cc4)[C@@H](O)[C@H](O)[C@H]3O)[C@@H]21`, the Potency entry was “inactive”.

Turning to `CC(NC(=O)CC(=O)O)c1nc2ccccc2c(=O)[nH]1` (stereo unspecified), the Potency was 28.2 µM (active).

Consider `CC1(C)CCC[C@@]2(C)[C@H]1[C@H](O)C=C1COC(=O)[C@@]12O`, for which the Potency result was “inactive”.

As to `C=C1CC2C3(C)C(OC(C)=O)CC(=O)OC(C)(C)C3C(O)C(OC(C)=O)C2(C)C2C(=O)OC(C)C(=O)C12C` (stereo unspecified), the Potency result is “inactive”.

Consider `CC1(C)OC(=O)C(OCC2CC2)=C1c1ccc(S(C)(=O)=O)cc1`, for which the Potency result was “inactive”.

For the compound `COc1ccc(C(O[C@@H]2O[C@H](CO)[C@@H](O)[C@H](O)[C@H]2O)C(CO)Oc2ccc(/C=C/CO)cc2OC)cc1O` (stereo partly specified), the Potency entry is “inactive”.

As to `C=CC(C)(O)CC/C=C(\C)C(=O)OC1CC2(C(=O)O)CCC3(C)C(=CCC4C5(C)CCC(OC6OC(COC7OCC(O)C(O)C7O)C(O)C(OC7OCC(O)C(O)C7O)C6OC6OC(CO)C(O)C(O)C6OC6OCC(O)C(O)C6O)C(C)(C)C5CCC43C)C2CC1(C)C` (stereo unspecified), the activity change, negative = inhibition was -4.39% [at 12.4 µM] (inactive).

With `C[C@@H]1O[C@@H](O[C@H]2[C@H](OC(=O)[C@]34CCC(C)(C)C[C@H]3C3=CCC5[C@@]6(C)C[C@H](O)[C@H](O[C@@H]7O[C@H](CO)[C@@H](O[C@@H]8O[C@H](CO)[C@@H](O)[C@H](O)[C@H]8O)[C@H](O)[C@H]7O)[C@@](C)(CO)C6[C@H](O)C[C@@]5(C)[C@]3(C)C[C@H]4O)OC[C@H](O)[C@@H]2O)[C@H](O)[C@H](O)[C@H]1O[C@@H]1OC[C@@H](O)[C@H](O[C@@H]2OC[C@](O)(CO)[C@H]2O)[C@H]1O` (stereo partly specified), the activity change, negative = inhibition was 4.23% [at 12.4 µM] (inactive).

On to `COc1cc(/C=C/C(=O)OC2CC(C)=C(C(=O)O)/C2=C/CO[C@@H]2O[C@H](CO)[C@@H](O)[C@H](O)[C@H]2O)ccc1O` (stereo partly specified), for which the Potency result is “inactive”.

As to `CC1CCC2(C(=O)OC3OC(CO)C(O)C(O)C3O)CCC3(C)C(=CCC4C5(C)CC(O)C(O)C(C)(C(=O)O)C5CCC43C)C2C1(C)O` (stereo unspecified), the Potency result is “inactive”.

Regarding `C=C1C[C@]23C[C@H]1CC[C@H]2[C@]1(C)CCC[C@@]2(CO)C(=O)O[C@H]([C@H]21)[C@@H]3O`, the Potency result was “inactive”.
